# This is a sample that favours compounds with a hit; in the whole collection about 19% have one here.
# DT40 TDP1 no CPT = qHTS for Inhibitors of human tyrosyl-DNA phosphodiesterase 1 (TDP1): qHTS in cells in absence of CPT; DT40 Tdp1-/- hTDP1 cells, no CPT, ATP luminescence, 48 h; Potency, µM (doses to about 46.2 µM), for the others: at the highest dose activity change, negative = growth inhibition, actives largely listed as inhibitors; 420,000 tested, 15% active; AID 686978, 2013; note: potency is the fitted concentration of half-maximal effect; % is set by controls: 0 for no effect and ±100 for the full control effect; nearly all actives have a fitted effect of over 55% in size
#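 No-CPT arm: Tdp1-/-;hTDP1 DT40 cells (400/well) plus compounds, incubated ≥48 hr at 37 °C. Readout CellTiter-Glo luminescence.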
# IL-1B inflam inh = inflammasome signaling inhibition, IL-1 beta readout; THP-1 LPS/ATP IL-1B secretion, AlphaLISA, 16 h; active compounds read low; AID 743279; 360,000 tested, 4.7% active; activity change, % at 57.5 µM; in the data active = activity change below about -50%; inconclusive = mostly about -30% to -49%; note: % is set by controls: 0 for no effect and ±100 for the full control effect
#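 Secreted IL-1B measured by AlphaLISA bead assay after 16 h compound exposure of THP-1 cells; compounds (final up to 57.5 uM) added 1 h before LPS (250 ng/mL) and ATP (1.25 mM) stimulation; lower signal means less secretion.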
# TDP1 cell CPT = DT40-hTDP1 cell growth loss with CPT | Potency, µM (highest dose often 46.2 µM), without a hit: top-dose activity change, negative = growth inhibition, hits mostly inhibitors | 420,000 tested, 12% active | AID 686979 | chicken DT40 Tdp1-/-;hTDP1 cells + 20 nM CPT, ATP luminescence, 48 h; note: potency is the fitted concentration of half-maximal effect; % is set by controls: 0 for no effect and ±100 for the full control effect; nearly all actives have a fitted effect of over 55% in size
#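 Chicken DT40 Tdp1-/- cells stably complemented with human TDP1 were seeded at 400 cells/well in medium containing 20 nM camptothecin, exposed to pin-transferred compounds, and grown at 37 °C for at least 48 hr. Viability was read as ATP luminescence.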
# MCF10A rerep = DNA re-replication induction in MCF 10a cells. MCF 10A DNA re-replication, Hoechst nuclear intensity, 48 h. Potency, µM (top dose mostly 46.1 µM), without a hit: at the top dose activity, positive = re-replication, actives largely listed as activators. 350,000 tested, 2.9% active. AID 624296; note: potency is the fitted concentration of half-maximal effect; % of control where 0% means no effect; nearly all actives have a fitted effect of over 50% in size
# SW480 rerep = inducers of DNA re-replication in SW480 colon cancer cells | 340,000 tested, 1.8% active | SW480 DNA re-replication, Hoechst DNA content imaging, 48 h | Potency, µM (highest dose often 46.1 µM), without a hit: at the top dose re-replication activation, most hits filed as activators; note: potency is the fitted concentration of half-maximal effect; % of control where 0% means no effect; nearly all actives have a fitted effect of over 55% in size
#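 Cells (250 per well) received 23 nL compound or DMSO by pin tool and were kept 48 hr at 37 C, 5% CO2. Nuclei were then stained with Hoechst for 40 min and scanned for DNA content.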
# Chronic BCR inh = inhibitors of chronic active B-cell receptor signaling. Potency, µM (top dose mostly 46.1 µM), inactives show at the top dose activity change, negative = inhibition, most hits filed as inhibitors. 340,000 tested, 0.05% active. ABC-DLBCL IkBa-CBG/CBR reporter, luminescence ratio, 4 h; active = well fitted inhibition curve with a large enough effect in the signal ratio, with a control signal flat, not every such curve was filed as active; inconclusive = small, poorly fitted or top-dose-only effect, or effect the other way, or a change in a side signal; the % refers to the signal ratio;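 note: potency is the fitted concentration of half-maximal effect; plate controls were basal doxycycline-induced cells for no effect and cells given 10 µM MG132 for full effect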
#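 TMD8 human ABC-DLBCL cells with doxycycline-inducible IκBα–green luciferase fusion and unfused red luciferase, in 0.5% FBS medium; compounds up to 46 uM, 4 h at 37C. Green/red luminescence ratio, filter-overlap corrected, fitted to concentration-response curves.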
# Starred values were filed as active, the others as inactive; ? = inconclusive; nt = no result shown; [ ] = dose if it differs, or a comment. Unless noted, calls come from the whole dose curve; as a rule, active = well fitted curve in the direction sought with a large enough effect; inconclusive = small, poorly fitted or top-dose-only effect, or another doubt; inactive = no such curve, though single readings can be large; an effect the other way counts as inactive or inconclusive.
SMILES,DT40 TDP1 no CPT,IL-1B inflam inh,TDP1 cell CPT,MCF10A rerep,SW480 rerep,Chronic BCR inh
CC(C)(C)c1ccc(S(=O)(=O)N2CCN(c3nc(-c4ccccc4)nc4ccccc34)CC2)cc1,-23%,nt,-19%,nt,nt,nt
CC(C)(C)OC(=O)N1CCC[C@H]1C(=O)Nc1ccc(Br)cc1,-14%,30,-7%,-3%,-9%,0%
COc1cc2c(cc1OC)C(=O)N(C)CC2,-27%,-4,-8%,3%,-64%,4%
Fc1ccc(N/N=C2/CCSc3sccc32)c(F)c1,-3%,10,-7%,1%,-13%,1%
Cc1ccc(S(=O)(=O)N(C)CC(=O)N2CCCCCC2)cc1,-27%,-12,2%,9%,-3%,5%
COc1ccc2c(c1)sc1ncc(C(=O)NCc3cccc(C)c3)c(=O)n12,5%,nt,4%,nt,nt,nt
CN(Cc1ccccc1)C1=CC(=[N+]2CCCCC2)CC(C)(C)C1,0.01µM*,-70*,0.15µM*,?,24%,?
CCCOc1cccn2c(N(C=O)Cc3ccc(OC)cc3)c(CC)nc12,?,9,16µM*,nt,nt,nt
O=C(Nc1cccc(NC(=O)c2cccc(F)c2)n1)c1cccc(F)c1,21µM*,0,?,16%,-5%,6%
CC(C)(C)c1sc(N)nc1-c1ccccc1,-16%,-102*,0%,14%,-26%,nt
Cc1ccc(NC(=O)C2CCCN2S(=O)(=O)c2ccc3nc(-c4ccccc4)[nH]c3c2)cc1F (centres undefined),10µM*,nt,18µM*,nt,nt,nt
Cc1ccc(-c2noc(C(C)NS(=O)(=O)c3ccc(C)cc3)n2)cc1 (centres undefined),21µM*,nt,?,nt,nt,-5%
O=C(NCCCN1CCOCC1)C(=O)NCC1OCCN1S(=O)(=O)c1ccc(Cl)cc1 (centres undefined),?,2,-2%,nt,nt,nt
COc1ccc(CNC(=S)Nc2ccc3nc(N4CCOCC4)cc(C)c3c2)cc1,?,0,21µM*,?,-5%,?
CN(Cc1ccccn1)C(=O)c1cc(COc2ccc(F)cc2Cl)on1,23µM*,-7,?,nt,nt,nt
COc1ccccc1N1CCN(C(=S)Nc2cccc(C)c2)CC1,23µM*,-14,23µM*,16µM*,?,-6%
O=C(O)c1ccc(Nc2nc(-c3cccnc3)cs2)cc1O,0%,-1,-3%,-14%,-2%,?
Cc1ccccc1-c1cc2nc(NCCN3CCNC3=O)n(C)c(=O)c2s1,?,0,?,nt,nt,nt
COC(=O)c1cc(S(=O)(=O)N(C)C2CCCCC2)c[nH]1,-4%,4,6%,-3%,-7%,-16%
CC(C)N1CCC1(C)C(=O)Nc1ccc(-n2cccc2)cc1 (centres undefined),?,-19,15µM*,nt,nt,nt
CN1CCN(C(CNC(=O)c2c(F)cccc2F)c2ccc3c(c2)OCO3)CC1 (centres undefined),-10%,nt,4%,nt,nt,nt
COc1ccc2c(=O)c3c(=O)n(Cc4ccco4)c(-c4ccco4)nc3oc2c1,?,-21,20µM*,16%,1%,?
COc1cccc(OC)c1C(=O)NCCSC1CCCCC1,18µM*,-1,13µM*,-3%,-7%,3%
Cc1ccc([C@H]2C(C#N)=C(N)Oc3cc(C)oc(=O)c32)o1,23µM*,-106*,16µM*,?,?,?
CCC(=O)N(C1=C(NC)C(=O)c2ccccc2C1=O)C(C)C,1.6µM*,133,2.1µM*,5.8µM*,?,8%
SMILES,DT40 TDP1 no CPT,IL-1B inflam inh,TDP1 cell CPT,MCF10A rerep,SW480 rerep,Chronic BCR inh
O=C(Nc1cc(Cl)ccc1N1CCOCC1)c1ccc2c(c1)OCCO2,-16%,-71*,?,6%,-7%,4%
Cc1cc(C)c(CN2CCN(C(=O)CC[C@H]3O[C@@H](n4ccc(=O)[nH]c4=O)[C@H](O)[C@@H]3O)CC2)c(C)c1,?,-12,-10%,nt,nt,nt
Cc1ccc(-c2cn(-c3ccc(SC(F)F)cc3)c3[n+]2CCC3)cc1,0.46µM*,?,0.65µM*,2%,-7%,-4%
O=C(O)C1C2C=CC(O2)C1C(=O)Nc1ccc(S(=O)(=O)Nc2ccccc2)cc1 (centres undefined),?,0,15µM*,0%,-4%,3%
CCN(CC)CCNC(=O)C1CCN(c2cc(C)nc3c(-c4ccc(Cl)cc4)c(C)nn23)CC1,4.1µM*,nt,3.7µM*,nt,nt,nt
CCCCCCCCCCCCC[N+](C)(C)Cc1ccccc1,0.58µM*,nt,0.65µM*,nt,nt,nt
CC1(C(=O)NCc2ccncc2)Cc2c(-c3cccc(C(F)(F)F)c3)ccnc2O1 (centres undefined),?,18,?,nt,nt,nt
CCOc1ccc(Br)cc1/C(C)=N\NC1=NCCN1,4.6µM*,-80*,5.8µM*,?,?,-1%
c1ccc2nc(-c3cc4ccccc4s3)ccc2c1,-26%,nt,-29%,nt,nt,nt
COc1ccc(NC(=O)O[C@@H](C)[C@@H]2CN3CCc4c([nH]c5ccc(-c6ccc(OC)cc6)cc45)[C@@H]3C[C@@H]2N(C)C(=O)Nc2ccc(OC)cc2)cc1,13µM*,-6,?,nt,nt,nt
CCN(CC)c1ncnc2c1ncn2[C@H]1CN(Cc2ccc(-c3ccccc3)cc2)C[C@@H](CO)O1,16µM*,-54*,?,nt,nt,nt
Cc1noc(C)c1-c1cncnc1NCCN1CCOCC1,7%,nt,4%,nt,nt,nt
COc1cc2c(cc1OC)C(c1ccccc1)N(C(=O)c1ccccc1F)CC2 (centres undefined),?,-19,-22%,-2%,7%,-3%
CN(C)CCC(O)(c1ccccc1)c1ccccc1Cl (centres undefined),3%,-25,4%,-1%,-4%,nt
CCCN1CNc2c(c(=O)[nH]c(=S)n2CCc2ccc(OC)c(OC)c2)C1,-23%,1,3%,4%,-3%,-2%
CCOc1ccc(CN(C)C(=O)c2cccc(S(=O)(=O)N3CCCC3)c2)cc1OC,-22%,-15,-9%,0%,-10%,?

# Screening data from PubChem.
